Screens as filed in PubChem BioAssay.
MARV entry inh = qHTS for Inhibitors of binding or entry into cells for Marburg Virus | 6.5% of 18,000 active | Potency, µM (series often up to 49.2 µM), inactives show at the highest dose activity change, negative = inhibition, usual class: inhibitors | Marburg virus pseudotype entry/binding inhibition, cell-based
Lassa entry = qHTS for Inhibitors of binding or entry into cells for Lassa Virus; Lassa virus pseudotyped entry inhibition, cell-based qHTS; Potency, µM (highest dose often 49.2 µM), inactives show top-dose activity change, negative = inhibition, actives largely listed as inhibitors; 4.1% of 18,000 active; AID 720533, 2013
* hit, by the source's call; ? = inconclusive; nt = no result shown; ! = a repeat was not active; [ ] = dose if it differs, or a comment. Hits are enriched below; roughly 7.1% of the tested compounds scored in any of these assays. Calls follow the shape of the full dose curve; tested in HEK293 cells. % is scaled to controls: 0 for no effect and ±100 for the full control effect; potency is read from the fitted curve at half-maximal effect.

SMILES	MARV entry inh	Lassa entry
C=CC[C@@]1(c2ccc(OC)cc2)Oc2ccccc2C2=NCCN=C21	?	15%[8.59 µM]
C#CCCCON=C1C[C@@H](O)[C@H](O)[C@H]2[C@@H]3C(=O)N(Cc4ccccc4)C(=O)[C@@H]3CC[C@H]12	11%[8.59 µM]	7%[8.59 µM]
CCOC(=O)C1=CC2(CC)CCCN3CCc4c(n1c1ccccc41)C32 (stereo unspecified)	-15%	?
CN(C)c1ccc2c(-c3ccccc3)c3ccc(=[N+](C)C)cc-3oc2c1	2.5µM*	3.2µM*
CC(C)NC(=O)[C@@H]1C[C@@H](Sc2nc3ccccc3[nH]2)CN1C1Cc2ccccc2C1	-10%	?
CCCC[C@]12Cc3c(ccc4ccccc34)[C@H](O1)C1=C(O2)C(=O)c2ccccc2C1=O	22%[8.59 µM]	14%[8.59 µM]
CCOC(=O)[C@H](CCc1ccccc1)N[C@H]1CCc2ccccc2N(CC(=O)O)C1=O	14µM*!	4%
CNc1cc(OC)c(C(=O)N[C@H]2CCN(Cc3ccccc3)[C@H]2C)cc1Cl	18µM*	?
Fc1ccccc1-c1nc(-c2ccccc2)oc1NCc1ccccc1	1%[8.59 µM]	-32%[8.59 µM]
CO[C@H](C1CCCCC1)[C@H](C)C=CCC(=O)OCCCc1ccccc1	5%[8.59 µM]	nt
CC(=O)C1=C(C)N(Cc2ccccc2)C(=O)NC1CCc1ccccc1 (stereo unspecified)	14%[8.59 µM]	nt
OC/C=C/c1ccccc1	8%	-13%
CCN(CC)CCNC(=O)COc1ccc(OC)cc1	-23%	-3%
CCCOC(C(=O)OC1CCN(C)CC1)(c1ccccc1)c1ccccc1	6.3µM*	16µM*
c1ccc(COC[C@H]2CO2)cc1	10%	4%
CN(C)CC/C=C1\c2ccccc2Sc2ccc(Cl)cc21	11µM*!	28µM*!
COc1ccc2cc(CNCc3ccccc3C(F)(F)F)c(N3CCCC(CO)C3)nc2c1 (stereo unspecified)	1%	-25%
CSC[C@H]1CN(c2ccc(Br)cc2)C(=O)[C@H]1CC(=O)Nc1ccc(Br)cc1	-26%	-28%
CC[C@]1(O)CC2CN(CCc3c([nH]c4ccccc34)[C@@](C(=O)OC)(c3cc4c(cc3OC)N(C)[C@H]3[C@@](O)(C(N)=O)[C@H](O)[C@]5(CC)C=CCN6CC[C@]43[C@@H]65)C2)C1 (stereo partly specified)	?	-34%
COc1ccccc1N1CCN(C[C@@H](C(=O)NC(C)(C)C)c2ccccc2)CC1	-30%	-16%
Cc1cc(N)c2ccccc2[n+]1CCCCCCCCCC[n+]1c(C)cc(N)c2ccccc21	?	28µM*
CC(=O)OC1CC[C@]2(C)C(CCC3C2CC[C@]2(C)C(C4=CC(=O)OC4)C(OC(C)=O)CC32O)C1 (stereo partly specified)	0.71µM*	1.4µM*
CCCCC/C=C\C/C=C\C/C=C\C/C=C\CCCC(=O)N(Cc1ccc(O)c(Cl)c1)Cc1ccc(O)c(Cl)c1	?	0.079µM*
O=C1Nc2cccc(Br)c2[C@@]12O[C@H](COc1ccccc1)CC1=CCC[C@H]12	22%[8.59 µM]	-21%[8.59 µM]
CCCCCC1=CC2=C(C(=O)OC)C(c3ccccc3)NC(=O)N2CC1 (stereo unspecified)	1%[8.59 µM]	-7%[8.59 µM]
SMILES	MARV entry inh	Lassa entry
O=S(=O)(O)c1cc(I)c(O)c2ncccc12	-20%	?
CCCCCCCCNC(C)C(O)c1ccc(SC(C)C)cc1 (stereo unspecified)	?	11µM*
Oc1cc2c(cc1O)[C@@H]1c3ccc(O)c(O)c3OC[C@]1(O)C2	5.6µM*	-20%
Cc1ccccc1OCC(O)CNCCOc1ccc(C(N)=O)cc1 (stereo unspecified)	-4%	-1%
COC(=O)C1=C(C)N(CC2CC2)C(=NCCc2cccnc2)NC1c1ccccc1 (stereo unspecified)	4%[8.59 µM]	0%[8.59 µM]
CC(C)CN1Cc2cc(Br)ccc2Oc2ccc(Cl)cc2S1(=O)=O	?	-10%
CCCCCCCCCCCCCCCCn1cc[n+](Cc2ccccc2)c1C	7.1µM*	11µM*
Oc1ccc2[nH]cc(CCCCN3CC=C(c4ccccc4)CC3)c2c1	20µM*	-16%
CC(=O)C1CCC2C3CCC4CC(O)CCC4(C)C3CC(O)C12C (stereo unspecified)	0%	17%
COc1cc(C(=O)OC2C[C@H]3CC[C@@H](C2)N3C)ccc1O (stereo partly specified)	5%[17.8 µM]	2%[17.8 µM]
